# The supplement of paper PMC9262897, “Low-cost anti-mycobacterial drug discovery using engineered E. coli” (Nature Communications, 2022)
# Structures can show the parent of a compound that is named as a salt. ± gives the standard deviation of the averaged measurements.
# Experiments:
# Assay in all cases: growth (OD600 after 10 h); higher = more growth (less inhibition)
# [1] = system: E. coli TESEC Alr+ wild-type control; settings: compound 0.1 mM; raw OD600 reference: median of DMSO wells 0.241, cell-free background 0.041
# Procedure: (§1)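 TESEC Mtb Alr E. coli, or the Alr+ wild-type control, in 384-well plates with Prestwick library compounds at 0.1 mM and 1% DMSO, across arabinose induction levels of 1E3 to 1E7 nM. Growth is read as OD600 after 10 h at 37 °C in triplicate biological replicates.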
# E. coli TESEC Mtb Alr [2] = settings: compound 0.1 mM
# Procedure: as §1
# E. coli TESEC Mtb Asd = settings: compound 0.1 mM
# Procedure: (§2)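 TESEC E. coli strains in which the native enzyme is deleted and replaced by arabinose-inducible Mtb Asd, DapB, CysH or TrpD, each grown in its selective medium. Strains were screened against the Prestwick library at 0.1 mM and 1% DMSO in 384-well format at low and high arabinose induction. Growth is read as OD600 after 10 h in triplicate.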
# E. coli TESEC Mtb Alr [3] = settings: compound 0.1 mM; remark: listed apart in the source
# Procedure: (§3)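 TESEC Mtb Alr E. coli (ΔaraC ΔtolC ΔentC Δalr ΔdadX, arabinose-inducible Mtb Alr) or the Alr+ wild-type control strain, grown in defined M9-fructose medium without D-alanine in 96-well plates with Prestwick library compounds at 0.1 mM and 1% DMSO. Low Alr induction is 0.1 µM arabinose and high induction is 10 mM arabinose.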
# E. coli TESEC Mtb DapB = settings: compound 0.1 mM
# Procedure: as §2
# [4] = system: E. coli TESEC Alr+ wild-type control; settings: compound 0.1 mM; raw OD600 reference: median of DMSO wells 0.49, cell-free background 0.052
# Procedure: as §3
# [5] = arabinose 1000 nM, raw OD600 reference: median of DMSO wells 0.294, cell-free background 0.041
# [6] = arabinose 10000 nM, raw OD600 reference: median of DMSO wells 0.264, cell-free background 0.041
# [7] = arabinose 100000 nM, raw OD600 reference: median of DMSO wells 0.201, cell-free background 0.041
# [8] = arabinose 1000000 nM, raw OD600 reference: median of DMSO wells 0.193, cell-free background 0.041
# [9] = arabinose 10000000 nM, raw OD600 reference: median of DMSO wells 0.146, cell-free background 0.041
# [10] = arabinose induction (level): High, raw OD600 reference: median of DMSO wells 0.331, cell-free background 0.041
# [11] = arabinose induction (level): Low, raw OD600 reference: median of DMSO wells 0.417, cell-free background 0.041
# [12] = arabinose 100 nM, raw OD600 reference: median of DMSO wells 0.413, cell-free background 0.052
# [13] = arabinose 10000000 nM, raw OD600 reference: median of DMSO wells […], cell-free background 0.052
# [14] = arabinose induction (level): High, raw OD600 reference: median of DMSO wells […], cell-free background 0.041
# [15] = arabinose induction (level): Low, raw OD600 reference: median of DMSO wells 0.227, cell-free background 0.041
SMILES,growth [1],growth (E. coli TESEC Mtb Alr [2]; [5]),growth (E. coli TESEC Mtb Alr [2]; [6]),growth (E. coli TESEC Mtb Alr [2]; [7]),growth (E. coli TESEC Mtb Alr [2]; [8]),growth (E. coli TESEC Mtb Alr [2]; [9]),growth (E. coli TESEC Mtb Asd; [10]),growth (E. coli TESEC Mtb Asd; [11]),growth (E. coli TESEC Mtb Alr [3]; [12]),growth (E. coli TESEC Mtb Alr [3]; [13]),growth (E. coli TESEC Mtb DapB; [14]),growth (E. coli TESEC Mtb DapB; [15]),growth [4]
CCn1cc(C(=O)O)c(=O)c2cc(F)c(N3CCN(C)CC3)cc21 [Pefloxacine],0.0478 ± 0.00026,0.0453 ± 0.00047,0.0396 ± 0.00047,0.0454 ± 0.0017,0.04 ± 0.00096,0.05157 ± 0.0004,0.0645 ± 0.0063,0.0631 ± 0.0043,0.0539 ± 0.00064,0.0515 ± 0.00064,–,–,–
C[C@]1(Cn2ccnn2)[C@H](C(=O)O)N2C(=O)C[C@H]2S1(=O)=O [Tazobactam],0.249 ± 0.011,–,–,–,–,–,0.405 ± 0.031,0.424 ± 0.022,0.245 ± 0.17,0.0826 ± 0.0045,0.195 ± 0.004,0.19 ± 0.017,0.0454 ± 0.00051
Nc1c2ccccc2nc2ccccc12 [Aminacrine],0.0412 ± 0.0015,–,–,–,–,–,0.0581 ± 0.016,0.0513 ± 0.004,0.15 ± 0.062,0.0885 ± 0.027,0.0484 ± 0.00044,0.0506 ± 0.005,0.0507 ± 0.00067
COC(=O)[C@H]1[C@H]2C[C@@H]3c4[nH]c5cc(OC)ccc5c4CCN3C[C@H]2C[C@@H](OC(=O)c2cc(OC)c(OC)c(OC)c2)[C@@H]1OC [Reserpine],0.201 ± 0.0092,0.234 ± 0.027,0.223 ± 0.02,0.214 ± 0.012,0.193 ± 0.012,0.214 ± 0.0036,0.333 ± 0.032,0.191 ± 0.0062,0.408 ± 0.013,0.112 ± 0.076,–,–,–
Cc1c(Cl)cccc1Nc1ncccc1C(=O)O [Clonixin Lysinate],0.181 ± 0.0096,–,–,–,–,–,0.19 ± 0.011,0.17 ± 0.0079,0.283 ± 0.023,0.173 ± 0.026,0.175 ± 0.019,0.207 ± 0.035,0.334 ± 0.0083
Clc1ccc(CSC(Cn2ccnc2)c2ccc(Cl)cc2Cl)cc1 (stereo not given) [Sulconazole nitrate],0.0579 ± 0.0028,0.0534 ± 0.0013,0.0668 ± 0.0017,0.0542 ± 0.00071,0.0669 ± 0.0011,0.0556 ± 0.0041,0.0615 ± 0.0029,0.0557 ± 0.0015,0.0787 ± 0.039,0.0898 ± 0.0077,–,–,–
COC(=O)C1=C(C)NC(C)=C(C(=O)OC2CCCN(Cc3ccccc3)C2)C1c1cccc([N+](=O)[O-])c1 (stereo not given) [Benidipine hydrochloride],0.184 ± 0.005,–,–,–,–,–,0.162 ± 0.0021,0.157 ± 0.0085,0.353 ± 0.018,0.122 ± 0.028,0.17 ± 0.022,0.192 ± 0.016,0.295 ± 0.015
CC(=O)N(CC(C)C(=O)O)c1c(I)cc(I)c(N)c1I (stereo not given) [Iocetamic acid],0.213 ± 0.007,–,–,–,–,–,0.36 ± 0.022,0.268 ± 0.021,0.183 ± 0.11,0.397 ± 0.011,0.202 ± 0.018,0.202 ± 0.019,0.509 ± 0.026
Clc1cnccn1 [2-Chloropyrazine],0.241 ± 0.011,0.03733 ± 0.00025,0.0408 ± 0.0011,0.11 ± 0.0059,0.112 ± 0.0027,0.196 ± 0.0073,0.245 ± 0.034,0.307 ± 0.049,0.4217 ± 0.0015,0.325 ± 0.0083,–,–,–
CCCCOc1ccc(OCCCN2CCOCC2)cc1 [Pramoxine hydrochloride],0.199 ± 0.0084,–,–,–,–,–,0.362 ± 0.03,0.403 ± 0.022,0.408 ± 0.0076,0.332 ± 0.011,0.183 ± 0.014,0.226 ± 0.0093,0.425 ± 0.028
CN(Cc1cnc2nc(N)nc(N)c2n1)c1ccc(C(=O)N[C@@H](CCC(=O)O)C(=O)O)cc1 [Methotrexate],0.225 ± 0.0067,–,–,–,–,–,0.24 ± 0.055,0.359 ± 0.022,0.277 ± 0.14,0.126 ± 0.0066,0.2 ± 0.0058,0.254 ± 0.022,0.102 ± 0.0015
CCN(CC)CCOCCOC(=O)C1(c2ccccc2)CCCC1 [Carbetapentane citrate],0.203 ± 0.0053,–,–,–,–,–,0.153 ± 0.017,0.294 ± 0.064,0.41 ± 0.0084,0.288 ± 0.012,0.185 ± 0.021,0.199 ± 0.011,0.539 ± 0.035
CO[C@@]1(NC(=O)Cc2cccs2)C(=O)N2C(C(=O)O)=C(COC(N)=O)CS[C@@H]21 [Cefoxitin sodium salt],0.0397 ± 0.00092,–,–,–,–,–,0.0597 ± 0.0059,0.0593 ± 0.014,0.0456 ± 0.00026,0.052 ± 0.0013,0.0512 ± 0.0019,0.0492 ± 0.0059,0.0458 ± 0.00061
OC(CCN1CCCC1)(c1ccccc1)C1CCCCC1 (stereo not given) [Procyclidine hydrochloride],0.206 ± 0.018,–,–,–,–,–,0.314 ± 0.14,0.473 ± 0.055,0.412 ± 0.009,0.317 ± 0.0092,0.177 ± 0.026,0.245 ± 0.033,0.573 ± 0.041
